Bioassay records (PubChem)
hcDAF12 agonist: activators of H. contortus DAF-12 nuclear receptor; hit rate 1.4% among 370,000; activation, % at 6.8 µM; HEK293 hcDAF-12 lit1-tk-luc reporter, luminescence; 0% DMSO, 100% Δ7-dafachronic acid; AID 652067;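 active = activation above the mean of all tested compounds plus 3 SD, cut at about 5.5% in these data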
hgDAF-12 ag: hgDAF-12 agonism, primary luciferase screen; HEK293 GAL4-hgDAF12 UAS-luciferase reporter, agonist luminescence; normalized to butyrate control; activation, % at 6.8 µM; hit rate 1.8% among 370,000; AID 687014;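 active = activation above a cutoff set at the mean of all screened compounds plus 3 SD, cut at about 10% in these data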
ssDAF-12 act: activates DAF-12 receptor from parasite S. stercoralis. hit rate 1% among 370,000. HEK293 ssDAF-12/GRIP1 lit1-tk-luc reporter, luminescence; % of 3 µM dafachronic acid response. activation, % at 6.8 µM;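 active = activation above the mean over all tested compounds plus 3 SD, cut at about 0.9% in these data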
DAX1 inh-1: inhibitors of DAX1 repression of SF-1 activated StAR promoter | HEK293T StAR-luciferase reporter, SF-1/DAX-1 repression relief | inhibition, % at 6.8 µM | hit rate 1.1% among 370,000;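 active = inhibition above the mean over all tested compounds plus 3 SD, cut at about 3.6% in these data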;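 note: higher inhibition means more luminescence from relief of DAX-1 repression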
DAX1 inh-2: inhibits human nuclear receptor DAX1 | P51843 | HEK293 Gal4-DAX1 luciferase reporter, luminescence | inhibition, % at 6.75 µM | hit rate 0.99% among 340,000;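 active = inhibition above the mean over all tested compounds plus 3 SD, cut at about 4.2% in these data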;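 note: inhibition shows as a rise in luminescence from relieved DAX1 repression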
DAX1 conf: confirmation of human DAX1 (NR0B1) inhibitors; shares compounds with DAX1 inh-1; inhibition, % at 6.8 µM; hit rate 87% among 2,400; HEK293T StAR-promoter luciferase reporter, SF-1/DAX-1 repression; AID 652134;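 active = inhibition above the average of every tested compound plus 3 SD, cut at about 3.8% in these data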;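 note: active compounds raise luminescence by relieving repression of the StAR reporter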
Target sequence (P51843 whole entry, looked up): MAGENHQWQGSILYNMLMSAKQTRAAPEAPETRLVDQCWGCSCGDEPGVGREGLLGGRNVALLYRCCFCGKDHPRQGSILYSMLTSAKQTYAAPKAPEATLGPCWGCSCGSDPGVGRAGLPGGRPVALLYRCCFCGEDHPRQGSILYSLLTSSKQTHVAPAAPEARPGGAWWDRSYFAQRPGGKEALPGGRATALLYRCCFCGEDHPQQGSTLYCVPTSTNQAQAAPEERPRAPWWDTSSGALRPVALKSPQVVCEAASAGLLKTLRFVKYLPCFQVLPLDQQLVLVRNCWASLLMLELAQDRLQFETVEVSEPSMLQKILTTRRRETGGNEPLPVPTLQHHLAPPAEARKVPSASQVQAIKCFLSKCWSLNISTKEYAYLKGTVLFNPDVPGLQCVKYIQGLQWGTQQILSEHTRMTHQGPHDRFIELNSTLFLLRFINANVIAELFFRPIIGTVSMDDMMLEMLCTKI
SF1 AF2mut Luc: nonselective inhibitor or artifact in SF-1 mutant DAX1 counter-screen | shares compounds with DAX1 inh-1 | HEK293 StAR-luciferase, SF-1 AF2 mutant, luminescence | AID 652136 | inhibition, % at 6.8 µM | hit rate 78% among 2,400;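 active = inhibition above the mean of all tested compounds plus 3 SD, cut at about 3% in these data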
LXRb hcDAF ctr: activates human LXR-beta, counter-screen for hcDAF-12 agonists | shares compounds with hcDAF12 agonist | HEK293 Gal4-LXR tk-luc reporter, luminescence, 24 h; normalized: DMSO 0%, positive control 100% | activation, % at 6.8 µM | 3,400 tested, under 10 active;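 active = mean percent activation of the reporter above a cutoff set as the average over tested compounds plus their standard deviation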
hcDAF12 ag: confirmation of H. contortus DAF-12 agonists; shares compounds with hcDAF12 agonist; HEK293 hcDAF-12 lit1-tk-luc reporter, luminescence; % of Δ7-dafachronic acid response; activation, % at 6.8 µM; hit rate 61% among 3,400;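 active = mean activation across triplicate tests above the threshold derived from the earlier primary screen, cut at about 5.5% in these data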
hgDAF12 ag: confirmation of H. glycines DAF-12 agonists; shares compounds with hgDAF-12 ag; HEK293 GAL4-hgDAF12 luciferase reporter, agonist mode; percent of butyrate response; activation, % at 6.8 µM; hit rate 80% among 3,300; AID 743050;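 active = mean activation over triplicate wells above the hit cutoff derived from the earlier primary screen, cut at about 11% in these data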
LXR ag 2: counter-screen for DAF-12 agonists: agonists of human LXR-beta; 3,300 tested, under 10 active; activation, % at 6.8 µM; HEK293 Gal4-LXR luciferase reporter, 24 h; shares compounds with hgDAF-12 ag;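 active = mean activation of the triplicate above a set limit carried over from the primary screen, none filed active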
A number is an active result; - = inactive; . = no result given. A selection: hits, their analogues and other compounds. The true share with any hit is near 4.1%.

SMILES	hcDAF12 agonist	hgDAF-12 ag	ssDAF-12 act	DAX1 inh-1	DAX1 inh-2	DAX1 conf	SF1 AF2mut Luc	LXRb hcDAF ctr	hcDAF12 ag	others
Cc1ccccc1Nc1nc(N)c2ccccc2n1	7.1	19.4	-	5.3	-	12.5	5.6	-	-	hgDAF12 ag=17.2;LXR ag 2=-
COc1ccc([C@H]2N[C@]3(CCCN(Cc4ccc(Br)cc4)C3=O)[C@H]3C(=O)N(C)C(=O)[C@@H]23)cc1	-	-	-	-	-	.	.	.	.
O=C(NCCSCc1ccccc1)c1ccccc1	-	-	-	-	-	.	.	.	.
Cc1ccc(-n2nc3ccc(NC(=O)C(C)C)cc3n2)cc1	9.8	17.3	1.0	5.1	-	15.8	7.7	-	6.8
CCC(=O)N1Cc2cc(C(=O)NCC(F)(F)F)nc(-c3cccc(-c4cncnc4)c3)c2[C@H]1CCO	-	-	-	-	.	.	.	.	.
O=C(c1ccccc1)n1ccc(-c2cnc(-c3ccccc3)s2)n1	7.7	18.2	1.0	4.9	-	13.0	5.6	-	7.1	hgDAF12 ag=19.6;LXR ag 2=-
COC(=O)[C@]12C[C@H](CC(=O)N3CCN(C(=O)c4ccco4)CC3)C(=O)N(Cc3ccc(Cl)cc3Cl)C1=C[C@H](COCc1ccccc1)O[C@@H]2C	-	-	-	-	.	.	.	.	.
O=C(CSc1nnc(NC(=O)c2ccc(F)cc2)s1)NCc1ccco1	-	14	-	6.5	-	9.3	5.1	.	.	hgDAF12 ag=12;LXR ag 2=-
CC1=C(c2ccccc2)C=NNCC1=O	-	-	-	-	-	.	.	.	.
OC(c1ccccc1)(c1ccccc1)C1CCN(CCCNc2cccc(Br)c2)CC1	-	-	-	-	.	.	.	.	.
O/C(=C\c1ccc2ccccc2n1)c1ccc(O)cc1O	8.9	23.7	1.4	5.3	-	15.9	7.1	-	10.2	hgDAF12 ag=22.4;LXR ag 2=-
O=C(Nc1cccc2ccccc12)/C(Cl)=C/c1ccccc1	-	-	-	-	-	.	.	.	.
Cc1ccc2oc(-c3cccc(N)c3)nc2c1	13.6	23.4	2.5	6.4	-	16.4	8.2	-	10.2	hgDAF12 ag=22.9;LXR ag 2=-
Cc1cccc(C(=O)NC2=NCCS2)c1	-	17.8	1.2	4.6	-	13.1	8.1	.	.	hgDAF12 ag=13.8;LXR ag 2=-
CC1Cc2ccccc2N1C1=CC(=O)CCC1 (stereo unspecified)	-	-	-	-	-	.	.	.	.
Cc1ccc(-c2onc3ccc(C4OCCO4)cc23)cc1	-	14	-	5.3	-	-	-	.	.	hgDAF12 ag=-;LXR ag 2=-
O=C(OC12CCCN(C1)/C(=C/c1cccnc1)C2)c1ccco1 (stereo unspecified)	-	-	-	-	.	.	.	.	.
COc1ccc(CC(=O)NCc2n[nH]c(=S)n2-c2ccc(F)cc2)cc1	-	-	-	-	-	.	.	.	.
c1ccc(-c2cn3ccccc3n2)cc1	8.9	14	-	5.0	-	12	8.7	-	7.4	hgDAF12 ag=15;LXR ag 2=-
Cc1cc(-c2cn3ccccc3n2)c(C)n1-c1ccccc1	5.7	14	-	4.6	-	17	5.4	.	.	hgDAF12 ag=-;LXR ag 2=-
CN(C)/C=C(\C#N)C(=O)Nc1ccc(F)cc1	-	-	-	-	-	.	.	.	.
Cc1ccc2nc(-c3ccc(NC(=O)CNC4CC4)cc3)sc2c1	-	21	2.4	5.7	-	14	7.0	.	.	hgDAF12 ag=15;LXR ag 2=-
CC(=O)N1CCN(c2ccc(NS(=O)(=O)c3ccc(C)cc3)cc2)CC1	-	-	-	-	-	.	.	.	.
O=C(O)CCCNC(=O)CCn1nnc2ccccc2c1=O	-	-	-	-	-	.	.	.	.
